Assay outcomes (PubChem)
Pf growth 96h – inhibits malaria parasite growth, 96 h; 320,000 tested, 6.9% active; P. falciparum luciferase reporter growth, 96 h; Potency, µM (series often up to 28.7 µM), without a hit: at the highest dose activity change, negative = inhibition, most hits filed as inhibitors; note: potency is the fitted concentration of half-maximal effect; % is set by controls: 0 for no effect and ±100 for the full control effect
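Plates of compound plus infected erythrocytes (2% hematocrit, 0.05% parasitemia final) incubate 96 hours, 37 C, 5% CO2. Detection reagent added; reduced luminescence from the parasites' luciferase reporter flags inhibition.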
Pf growth 48h – P. falciparum growth inhibition at 48 hours (one generation); P. falciparum luciferase growth in erythrocytes, 48 h; Potency, µM (top dose mostly 28.7 µM), for inactives: at the top dose activity change, negative = inhibition, usual class: inhibitors; 310,000 tested, 5.9% active; note: potency is the fitted concentration of half-maximal effect; % is set by controls: 0 for no effect and ±100 for the full control effect
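Growth was read as firefly luciferase luminescence after a 48 h, 37 C, 5% CO2 exposure of compounds to reporter-bearing P. falciparum cultures (0.1% parasitemia, 2% hematocrit final) in Albumax-supplemented RPMI 1640.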
Shiga inhibitor – blocks Shiga toxin action in Vero cells; Vero cells, Shiga toxin protein synthesis inhibition reporter; inhibition, % at 38.7 µM; 290,000 tested, 9.2% active; AID 2315; in the data active = inhibition mostly above about 28%, no sharp cut-off; inactive = mostly below about 43%; note: 0% is about no effect
Cycloheximide cs – counter-screen hit for Shiga toxin inhibitors, cycloheximide; max response, %; AID 2314; cell reporter, cycloheximide protein synthesis inhibition counterscreen; 300,000 tested, 12% active; in the data active = max response mostly above about 13%, no sharp cut-off; inactive = mostly below about 14%; note: read at 38.3 µM for the half of the compounds with a filed dose; 0% is about no effect
Active calls of the source: *; ? = inconclusive; nt = no result shown; + = active, no number; [ ] = another dose, or the depositor's remark. A selection: hits, their analogues and other compounds. The true share with any hit is near 21%. Unless noted, calls come from the whole dose curve; as a rule, active = well fitted inhibition curve with a large enough effect; inconclusive = small, poorly fitted or top-dose-only effect, or another doubt; inactive = no such curve, though single readings can be large or run the other way.

SMILES	Pf growth 96h	Pf growth 48h	Shiga inhibitor	Cycloheximide cs
O=C(Nc1cccc(C(=O)NC2CCCCC2)c1)c1ccccc1	17.6%	12.9%	17.4	-3.2
CCCc1cc(=O)n2nc(N3CCC(C(=O)N4CCN(c5ccc(OC)cc5)CC4)CC3)sc2n1	-12.0%	-29.5%	-3.7	0.4
c1ccc(Nc2nc(-c3ccccc3)ns2)cc1	203.2%	165.6%	81.8*	51.9*
CC(C)(C)c1ccc(/C=C2\Oc3cc(O)ccc3C2=O)cc1	?	?	125.4*	61.0*
Cc1ccc2c(c1)S/C(=C/c1ccc[n+](CCO)c1)N2C	4.3%	?	-9.8	-4.6
CCOc1ccc(-c2nc(-c3cccnc3)no2)cc1OCC	nt	?	40.7	12.2*
CSc1ccccc1NC(=O)C1CCCN(S(C)(=O)=O)C1 (stereo unspecified)	-0.1%	12.0%	-3.0	-1.3
CN(CCCCN1CCOCC1)Cc1nc(-c2ccc3c(c2)OCO3)no1	13.2%	35.0%	19.7	9.5*
O=C1c2ccccc2C(=O)N1CC(O)CNc1ccc(Br)cc1 (stereo unspecified)	?	4.0%	-2.7	-2.8
O=C(c1cc(S(=O)(=O)N2CCOCC2)ccc1F)N1CCN(Cc2ccccc2)CC1	25.7%	?	-10.4	-6.5
COc1ccc(-c2nc(C#N)c(N3CCC(C(N)=O)CC3)o2)cc1	6.4%	nt	10.5	-0.5
CCN(CC)c1ccc(/C=N/NC(=O)C(O)c2ccccc2)cc1 (stereo unspecified)	-18.8%	-8.7%	7.1	14.1
COc1cc(NC(=O)Cc2ccc(S(=O)(=O)N3CCOCC3)s2)c(OC)cc1Cl	8.28µM*	?	nt	nt
Cc1ccc(NC(=O)CSc2nnc3ccccn23)cc1	2.7%	59.6%	72.1*	14.9
O=C(CSc1nc2cc(Cl)ccc2c(=O)n1Cc1ccco1)Nc1ccc(S(=O)(=O)N2CCOCC2)cc1	10.4µM*	?	-57.1	13.9
Cc1sc2ncn(CC(=O)NCCCC(=O)Nc3ccc(C(C)C)cc3)c(=O)c2c1C	-3.2%	20.3%	-5.0	-1.5
Cc1ccc(NC(=S)Nc2cccc3ccccc23)cc1F	38.9%	?	81.1*	41.9*
CC1(C)Cc2nc(N)c(C(=O)NCCO)cc2CO1	?	16.9%	-5.3	3.8
C/C(NC(=O)c1cccc(F)c1)=C1/C(=O)C[C@@H]2[C@H]1C2(C)C	43.3%	nt	21.8	23.4
COc1ccc(/C=C2\CCC/C(=C\C=N\N(C)C)C2=O)cc1	?	-8.7%	40.7	27.7*
O=C(Nc1ccc(OCC(F)(F)C(F)F)cc1)c1ccncc1	1.5%	15.4%	22.1	12.9
CCOc1cc(/C=C2\N=C3CCCCCN3C2=O)ccc1O	-1.5%	94.3%	97.2*	35.9*
Cc1cc(C)c(OCC(=O)Nc2nc(-c3ccccn3)cs2)c(C)c1	?	8.28µM*	50.6	3.6
COc1ccc(N=Cc2nc(-c3ccccc3)oc2OC(C)=O)cc1	51.2%	34.1%	13.8	-0.7
O=C(NCc1ccccc1F)C1CCCN1S(=O)(=O)c1ccc(Cl)cc1 (stereo unspecified)	-22.9%	-6.3%	-6.5	-2.2
SMILES	Pf growth 96h	Pf growth 48h	Shiga inhibitor	Cycloheximide cs
NC(=O)COC(=O)c1ccc(Oc2ccccc2)cc1	nt	0.1%	34.4	27.8*
Cc1ccc(CNC(=O)CCC2CCCN(Cc3cc4ccccc4o3)C2)o1 (stereo unspecified)	-11.0%	-12.5%	-5.5	-1.6
Cc1nnc(NC(=O)CSc2ncc(-c3ccccc3)[nH]2)s1	42.2%	-2.2%	31.4*	12.8
N/C(=N\OC(=O)c1cccc(Br)c1)c1ccc([N+](=O)[O-])cc1	33.0%	38.6%	11.1	-2.7
CCN1CCN(c2ccc(NC(=O)Cc3ccccc3)cc2)CC1	-11.5%	7.8%	67.4*	15.2*
CCOc1ccc2nc(SCC(=O)N(C)C)[nH]c2c1	204.4%	nt	74.5*	70.6*
Cc1ccc(CNC(=O)C2CCCN2C(=O)Nc2ccccc2)cc1 (stereo unspecified)	214.3%	17.3%	-3.2	-3.5
C#CCOCCOCCOCCNc1nc(N2CCN(C(=O)[C@H](CCCCN)n3cc(CCCC)nn3)CC2)nc(N2CCN(C(=O)[C@H](CCCCN)n3cc(CCC(=O)O)nn3)CC2)n1	60.5%	?	nt	nt
CC(C)CCNC(=O)C1CCC(CNc2c(N3CCCC3)c(=O)c2=O)CC1 (stereo unspecified)	-4.9%	11.7µM*	-10.6	-1.4
COCCNC(=S)Nc1ccc([N+](=O)[O-])cc1C	-3.0%	-1.4%	9.1	2.9
O=C(Nc1ccc(Cl)c([N+](=O)[O-])c1)c1ccncc1	114.8%	-0.7%	-7.7	-1.4
COc1ccc(C(=O)Nc2cccc(N(C)S(C)(=O)=O)c2)cc1OC	75.1%	138.4%	60.2*	25.5*
CCCn1c(=O)c(-c2nc3ccccc3[nH]2)c(O)c2ccccc21	-30.0%	-17.9%	5.8	15.3
O=C(NCC1CCCO1)c1ccc2c(c1)N(Cc1ccccc1)CCS2 (stereo unspecified)	?	?	-4.1	-1.1
COCc1cc([C@@H]2C[C@H]3CN(c4ccccc4)C(=O)[C@]34CCCN24)ccc1OC	?	10.4µM*	3.2	1.7
Cc1cc(N/N=C/c2ccc(N(C)C)cc2)nc(NCc2ccccc2)n1	?	?	14.7	-2.2
CC(=O)c1ccc(S(=O)(=O)N2CCN(C(=O)c3ccc(-n4nc(C)c(Cl)c4C)cc3)CC2)cc1	13.1µM*	?	nt	nt
COc1ccc(OC)c(/C=C/C(=O)N2CCCc3ccccc32)c1	?	-6.9%	54.0	17.9
COC(=O)Cc1cc(=O)oc2cc(O)ccc12	43.8%	1.3%	-9.3	6.2
COc1cc2c(cc1OC)C(C(=O)Nc1ccccn1)C(c1cccnc1)N(C)C2=O (stereo unspecified)	1.65µM*	-16.9%	-13.2	-2.4
CCOc1ccc(CCNC(=O)c2ccc(CS(=O)Cc3ccc(Cl)cc3)o2)cc1 (stereo unspecified)	?	3.5%	16.0	5.2
C/C(=N\Nc1ccc(Cl)c(C(=O)O)c1)c1ccc2c(c1)OCO2	29.2%	181.0%	+	88.4*
COc1ccccc1NC(=O)Nc1ccccc1Br	21.6%	?	11.9	-1.9
CCN(CC)C(=O)C1CCCN(c2ncnc3c2cnn3-c2cccc(C)c2)C1 (stereo unspecified)	?	nt	62.7*	34.4*
Fc1cccc(Cl)c1Cc1noc(/C=C/c2ccccc2)n1	61.6%	39.4%	148.5	20.7*
SMILES	Pf growth 96h	Pf growth 48h	Shiga inhibitor	Cycloheximide cs
O=C(CSc1nnc2ccccn12)Nc1cccc(S(=O)(=O)N2CCOCC2)c1	-1.8%	-5.4%	-2.9	-5.2
O=C(c1cc(-c2ccc(F)cc2)nc2ccccc12)N1CCN(C2CCS(=O)(=O)C2)CC1 (stereo unspecified)	?	-7.7%	nt	nt
CC(=O)N(C)c1ccc(NC(=O)CCN2C(=O)c3ccccc3C2=O)cc1	1.8%	0.0%	-12.8	1.4
COc1cc(NC(=O)c2noc(C)c2[N+](=O)[O-])c(OC)cc1Cl	?	11.9%	6.4	5.2
CC(NC(=O)c1c(F)cccc1Cl)c1ccc(-n2ccnc2)cc1 (stereo unspecified)	-5.3%	-18.5%	-26.1	1.0
CC(C)CN1CCC(=O)N([C@H](COc2ccccc2)Cc2ccccc2)CC1	11.7µM*	?	-5.2	-2.0
O=C(Nc1ccc(-c2nc3ccccc3s2)c(OC(=O)c2ccccc2)c1)c1ccccc1	3.2%	135.3%	26.3	29.5*
Cc1cccc(S(=O)(=O)NC2CCCCCCC2)c1	-2.8%	-8.8%	-2.1	0.3
N#CCSc1ccc(-c2nc3ccccc3[nH]2)cn1	?	66.1%	43.8*	29.0*
CCc1ccc2c(c1)C1(C(=O)N2)N2CCCC2C(C(=O)c2ccc3ccccc3c2)C12C(=O)Nc1ccccc12 (stereo unspecified)	2.33µM*	?	64.9*	45.9*
CC(=O)O[C@H]1CC[C@H]2[C@@H]3CCC4=CC(=O)CCC4=C3C=C[C@]12C	?	-5.1%	nt	nt
